The results in this text go back to ChEMBL document CHEMBL1961873, “Compounds: GSK PKIS; Assays: Nanosyn kinase panel” (2012).

Values joined by “and” are separate entries in the source; they are usually repeats but may differ in a detail not shown here. Equal values may be shown once.

The target in assay [1] is Serine/threonine-protein kinase 26 (Homo sapiens) (UniProt Q9P289). Particulars: at 1 µM.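 Further: mean inhibition of MST4 kinase activity, reported from the GSK PKIS inhibitor-set screening panel.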
In assay [2] the target is Serine/threonine-protein kinase PAK 1 (Homo sapiens) (UniProt Q13153). The note with it: at 0.1 µM.
Assay [3] shares this target. Particulars: at 1 µM.
Assay [4] has as its target Serine/threonine-protein kinase PAK 2 (Homo sapiens) (UniProt Q13177). Particulars: at 0.1 µM.
Assay [5] shares this target. Particulars: at 1 µM.
Assay [6] deals with Serine/threonine-protein kinase PAK 3 (Homo sapiens) (UniProt O75914). Particulars: at 0.1 µM.
The target is the same in assay [7]. Particulars: at 1 µM.
Assay [8] has as its target Serine/threonine-protein kinase PAK 5 (Homo sapiens) (UniProt Q9P286). Particulars: at 0.1 µM.
The target is the same in assay [9]. Particulars: at 1 µM.
The target in assay [10] is Serine/threonine-protein kinase PAK 6 (Homo sapiens) (UniProt Q9NQU5). Particulars: at 0.1 µM.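 Further: mean PAK6 inhibition reported from the GSK PKIS screen.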
Serine/threonine-protein kinase PAK 6 (Homo sapiens), sequence (Q9NQU5 whole entry, looked up): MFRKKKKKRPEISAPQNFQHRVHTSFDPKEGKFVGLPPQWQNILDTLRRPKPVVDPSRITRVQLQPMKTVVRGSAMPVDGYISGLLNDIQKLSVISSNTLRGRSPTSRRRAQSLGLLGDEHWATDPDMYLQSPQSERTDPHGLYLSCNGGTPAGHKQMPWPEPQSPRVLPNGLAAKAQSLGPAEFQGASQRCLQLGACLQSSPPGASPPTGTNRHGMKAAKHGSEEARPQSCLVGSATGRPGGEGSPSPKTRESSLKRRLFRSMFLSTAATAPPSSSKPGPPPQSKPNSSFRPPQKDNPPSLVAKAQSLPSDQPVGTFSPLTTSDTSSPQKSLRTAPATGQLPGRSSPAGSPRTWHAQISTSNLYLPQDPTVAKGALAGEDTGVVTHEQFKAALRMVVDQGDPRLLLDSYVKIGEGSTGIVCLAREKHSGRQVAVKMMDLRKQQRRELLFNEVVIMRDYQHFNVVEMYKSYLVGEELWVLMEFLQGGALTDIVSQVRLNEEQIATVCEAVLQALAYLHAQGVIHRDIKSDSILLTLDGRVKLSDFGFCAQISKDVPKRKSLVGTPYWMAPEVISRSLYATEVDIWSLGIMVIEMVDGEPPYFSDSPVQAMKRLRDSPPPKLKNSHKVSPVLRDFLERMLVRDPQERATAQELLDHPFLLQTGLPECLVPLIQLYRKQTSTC

Serine/threonine-protein kinase PAK 1 (Homo sapiens), sequence (Q13153 whole entry): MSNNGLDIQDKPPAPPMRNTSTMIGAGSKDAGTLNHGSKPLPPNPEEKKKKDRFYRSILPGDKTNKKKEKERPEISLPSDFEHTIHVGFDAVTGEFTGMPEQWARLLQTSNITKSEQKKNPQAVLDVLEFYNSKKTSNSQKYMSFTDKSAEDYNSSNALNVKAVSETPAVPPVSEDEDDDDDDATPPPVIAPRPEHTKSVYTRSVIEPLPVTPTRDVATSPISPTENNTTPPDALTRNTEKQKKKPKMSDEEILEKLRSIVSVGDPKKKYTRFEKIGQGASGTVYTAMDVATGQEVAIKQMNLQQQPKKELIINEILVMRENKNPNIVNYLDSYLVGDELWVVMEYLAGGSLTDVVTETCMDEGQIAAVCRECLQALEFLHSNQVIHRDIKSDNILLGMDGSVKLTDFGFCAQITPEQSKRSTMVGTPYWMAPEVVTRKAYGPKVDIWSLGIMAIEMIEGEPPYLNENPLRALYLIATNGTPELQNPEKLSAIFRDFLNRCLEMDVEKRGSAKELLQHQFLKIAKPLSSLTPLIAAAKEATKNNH
Serine/threonine-protein kinase PAK 3 (Homo sapiens), sequence (O75914 whole entry, looked up): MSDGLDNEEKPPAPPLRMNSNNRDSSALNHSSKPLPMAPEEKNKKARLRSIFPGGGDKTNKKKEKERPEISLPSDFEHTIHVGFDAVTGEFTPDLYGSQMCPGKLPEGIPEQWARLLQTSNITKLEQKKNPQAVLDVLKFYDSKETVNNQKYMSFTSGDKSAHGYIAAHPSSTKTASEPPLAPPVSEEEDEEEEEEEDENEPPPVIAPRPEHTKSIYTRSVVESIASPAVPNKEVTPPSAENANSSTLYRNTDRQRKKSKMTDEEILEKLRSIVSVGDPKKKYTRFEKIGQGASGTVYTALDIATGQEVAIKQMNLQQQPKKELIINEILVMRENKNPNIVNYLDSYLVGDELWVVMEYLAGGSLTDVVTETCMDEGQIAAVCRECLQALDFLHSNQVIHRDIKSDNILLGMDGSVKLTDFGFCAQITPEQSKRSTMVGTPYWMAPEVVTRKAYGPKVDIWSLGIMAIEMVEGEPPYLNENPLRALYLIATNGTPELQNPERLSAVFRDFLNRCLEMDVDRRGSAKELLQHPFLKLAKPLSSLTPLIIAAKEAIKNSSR
Serine/threonine-protein kinase PAK 2 (Homo sapiens), sequence (Q13177 whole entry): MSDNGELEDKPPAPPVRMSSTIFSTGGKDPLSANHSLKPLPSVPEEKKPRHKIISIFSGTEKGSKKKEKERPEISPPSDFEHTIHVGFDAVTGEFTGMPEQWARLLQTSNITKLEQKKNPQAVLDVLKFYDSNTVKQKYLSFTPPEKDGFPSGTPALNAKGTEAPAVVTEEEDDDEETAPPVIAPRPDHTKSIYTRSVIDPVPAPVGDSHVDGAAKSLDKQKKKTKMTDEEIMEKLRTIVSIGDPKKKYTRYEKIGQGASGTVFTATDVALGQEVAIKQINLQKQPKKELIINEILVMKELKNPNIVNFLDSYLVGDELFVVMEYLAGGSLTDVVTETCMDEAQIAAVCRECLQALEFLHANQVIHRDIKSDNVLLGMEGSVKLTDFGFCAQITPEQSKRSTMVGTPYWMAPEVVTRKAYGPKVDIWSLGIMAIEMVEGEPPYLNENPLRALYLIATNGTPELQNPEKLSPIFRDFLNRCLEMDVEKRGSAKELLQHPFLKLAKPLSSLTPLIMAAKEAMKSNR
Serine/threonine-protein kinase PAK 5 (Homo sapiens), sequence (Q9P286 whole entry, looked up): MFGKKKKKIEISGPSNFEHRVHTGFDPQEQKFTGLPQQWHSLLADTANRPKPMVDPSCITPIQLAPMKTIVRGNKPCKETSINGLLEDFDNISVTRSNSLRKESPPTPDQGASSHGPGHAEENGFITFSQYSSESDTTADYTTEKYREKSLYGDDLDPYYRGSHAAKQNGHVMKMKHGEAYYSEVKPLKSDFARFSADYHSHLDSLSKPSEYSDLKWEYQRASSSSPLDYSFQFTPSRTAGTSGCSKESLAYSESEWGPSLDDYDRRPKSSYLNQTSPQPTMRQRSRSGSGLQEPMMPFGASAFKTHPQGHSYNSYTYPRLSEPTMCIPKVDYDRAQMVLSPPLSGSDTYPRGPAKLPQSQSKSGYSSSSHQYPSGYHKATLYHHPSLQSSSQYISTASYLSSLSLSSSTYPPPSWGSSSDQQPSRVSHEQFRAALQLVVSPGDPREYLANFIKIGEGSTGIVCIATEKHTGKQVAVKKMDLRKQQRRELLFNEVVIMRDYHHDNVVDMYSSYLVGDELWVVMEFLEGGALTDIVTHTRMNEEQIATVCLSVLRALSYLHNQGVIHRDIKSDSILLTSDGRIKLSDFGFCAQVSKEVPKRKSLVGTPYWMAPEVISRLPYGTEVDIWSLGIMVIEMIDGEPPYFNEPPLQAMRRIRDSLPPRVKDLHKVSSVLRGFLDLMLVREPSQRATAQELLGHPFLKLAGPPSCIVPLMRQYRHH
Serine/threonine-protein kinase 26 (Homo sapiens), sequence (Q9P289 2-416 limits assumed): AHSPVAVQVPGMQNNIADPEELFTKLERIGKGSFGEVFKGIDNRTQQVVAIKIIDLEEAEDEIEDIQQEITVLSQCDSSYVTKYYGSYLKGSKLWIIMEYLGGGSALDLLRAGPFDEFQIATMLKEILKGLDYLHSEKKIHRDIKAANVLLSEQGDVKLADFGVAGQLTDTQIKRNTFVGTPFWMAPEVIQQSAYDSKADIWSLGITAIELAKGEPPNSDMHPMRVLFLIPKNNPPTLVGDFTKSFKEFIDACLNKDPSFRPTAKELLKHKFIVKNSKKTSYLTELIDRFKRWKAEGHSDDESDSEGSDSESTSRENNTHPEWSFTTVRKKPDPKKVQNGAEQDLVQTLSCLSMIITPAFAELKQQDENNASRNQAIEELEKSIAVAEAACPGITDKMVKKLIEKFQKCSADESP

On to `Cc1ccc(-c2cc3c(NC(=O)C4CC4)ncnc3o2)cc1`, for which the inhibition is -2.53% in assay [1]; 3.85% in assay [2]; 5.51% in assay [3]; 1.95% in [4]; 1.97% in assay [5]; 3.79% in [6]. In addition, the inhibition in assay [7] was 4.95%; in assay [8] it was 4.59%; in [9] it was -3.05%; in [10] it was 4.74%.
For `CCS(=O)(=O)c1ccc(OC)c(Nc2ncc(-c3cccc(C(C)=O)c3)o2)c1`, the inhibition in [1] is 1.58%; in [2] it was 8.45%; in assay [3] it was 1.48%; in [4] it was 2.47%; in assay [5], 1.36%; in assay [6] it was -0.54%. Further, the inhibition in assay [7] was 3.98%; in assay [8], 7.26%; in assay [9] it was 8.72%; in [10] it was 7.53%.
For `COc1cc2c(cc1Nc1nc(Nc3cccc(F)c3C(N)=O)c3cc[nH]c3n1)N(C(=O)CN1CCN(C(C)C)CC1)CC2`, the inhibition in assay [1] stood at 2.14%; in assay [2], 5.25%; in assay [3], 8.11%; in [4], 1.01%; in [5] it was 1.35%; in assay [6], 2.21%. Also, the inhibition is 5.46% in assay [7], 2.45% in [8], 3.7% in assay [9] and -9.4% in assay [10].
For the molecule `Nc1ncnc2occ(-c3ccc(NC(=O)Nc4cc(C(F)(F)F)ccc4F)cc3)c12`, the inhibition in [1] is 1.08% and -2.02%; in assay [2] it was 3.44% and -1.9%; in assay [3], 4.36% and -1.17%; in [4], 0.88% and -1%; in assay [5] it was 1.23% and -1.68%; in [6], 2.44% and -2.03%. Besides, the inhibition in assay [7] was 1.87% and -1.59%; in assay [8] it was -0.44% and -3.26%; in assay [9], -2.53% and -0.87%; in assay [10] it was 1.24%.
For the molecule `CCS(=O)(=O)c1ccc(OC)c(Nc2ncc(-c3cccc(F)c3)o2)c1`, the inhibition is -0.44% in assay [1]; 9.43% in assay [2]; 11.2% in [3]; 1.97% in [4]; 2.27% in assay [5]; 6% in assay [6]. Also, the inhibition in assay [7] is 9.2%; in [8], 7.29%; in assay [9], 9.85%; in assay [10], -7.56%.
`NS(=O)(=O)c1cccc(N/C=C2\C(=O)Nc3ccccc32)c1`: the inhibition in assay [1] is -1.86%; in [2] it was 5.24%; in assay [3], 8.78%; in [4] it was 1.76%; in assay [5] it was 2.04%; in [6] it was 4.81%. In addition, the inhibition in assay [7] is 4.94%; in assay [8] it was -8.13%; in assay [9], -8.7%; in assay [10] it was 3.85%.
Regarding `CCOc1ccc2c(-c3ccnc(Nc4cc(OC)cc(C(F)(F)F)c4)n3)cnn2n1`, the inhibition in assay [1] was 1.8%; in [2], 2.05%; in assay [3] it was 0.59%; in assay [4] it was -0.62%; in assay [5], 0.03%; in [6], -0.15%. The inhibition is -0.09% in [7], 0.09% in assay [8], 8.65% in assay [9] and -8.96% in assay [10].
Regarding `CCCNc1cccc(-n2ncc3c(N/N=C/c4ccncc4)ncnc32)c1`, the inhibition in [1] is -1.3%; in assay [2], -0.99%; in [3] it was -0.69%; in assay [4], 0.12%; in [5], -0.31%; in assay [6], 1.59%. The inhibition was 1.61% in [7], 8.4% in assay [8], 5.05% in assay [9] and 16.9% in assay [10].
For `O=C(O[C@H]1CN[C@H](C#Cc2cc3ncnc(Nc4ccc(OCc5cccc(F)c5)c(Cl)c4)c3s2)C1)N1CCOCC1`, the inhibition in assay [1] was -0.1%; in assay [2] it was 8.7%; in assay [3] it was 7.32%; in assay [4], 1.91%; in [5], 2.46%; in assay [6], 6.61%. The inhibition in assay [7] was 6.74%; in [8], 6.46%; in assay [9], 0.44%; in assay [10] it was -7.35%.
For the molecule `COc1ccc2ncn(-c3cc(O[C@H](C)c4ccccc4C(F)(F)F)c(C(N)=O)s3)c2c1`, the inhibition was 13.1% in assay [1]; -0.34% in assay [2]; 2.49% in assay [3]; -1.58% in assay [4]; -0.3% in [5]; -2.52% in assay [6]. The inhibition in assay [7] is 0.02%; in assay [8], -6.5%; in [9], -1.3%; in [10], -7.06%.
As to `CS(=O)(=O)CCNCc1ccoc1-c1ccc2ncnc(Nc3ccc(OCc4ccccc4)cc3)c2c1`, the inhibition was -0.88% in [1]; -2.84% in assay [2]; -0.82% in [3]; -0.75% in assay [4]; -2.34% in [5]; -3.57% in assay [6]. The inhibition in [7] was -0.05%; in assay [8], -0.34%; in assay [9], 3.51%; in assay [10] it was -5.6%.
`CS(=O)(=O)Nc1ccc(-c2cc(-c3ccccc3)cc(C(N)=O)c2N)cc1`: the inhibition in assay [1] is -0.88%; in assay [2], 4.98%; in assay [3] it was 4.78%; in assay [4], -0.21%; in assay [5], -0.16%; in assay [6] it was 0.92%. The inhibition is 3.38% in [7], 1.42% in assay [8], 0.16% in assay [9] and -9.24% in assay [10].
As for `COc1ccc(-c2nn3ncccc3c2-c2ccnc(Nc3ccc(F)c(F)c3)n2)cc1`, the inhibition in assay [1] came to 0.76%; in assay [2], 3.1%; in assay [3], 5.49%; in [4], 1.93%; in assay [5] it was 0.93%; in [6] it was 2.36%. Besides, the inhibition in assay [7] turned out to be 5.12%; in assay [8], 3.31%; in [9] it was 0.77%; in assay [10], 5.78%.
For the molecule `CNC(=O)c1ncccc1Nc1nc(Nc2cc3c(cc2OC)CCCN3C(=O)CN(C)C)nc2[nH]ccc12`, the inhibition in assay [1] was -5.28%; in [2], 7.85%; in [3], 7.25%; in [4], 0.92%; in [5], 1.69%; in assay [6], 4.29%. For the same molecule, the inhibition in assay [7] is 5.27%; in [8] it was 5.25%; in assay [9], -0.15%; in assay [10], 11.4%.
Regarding `CS(=O)(=O)CCNCc1ccc(-c2ccc3ncnc(Nc4ccc(OCc5ccccc5)cc4)c3c2)o1`, the inhibition is 1.34% in assay [1]; 6.85% in [2]; 5.65% in assay [3]; 0.34% in [4]; -0.94% in [5]; 3.86% in assay [6]. Besides, the inhibition in assay [7] is 3.33%; in assay [8], 3.91%; in assay [9] it was 2.57%; in assay [10], -3.53%.
Consider `CC(C)c1ccc(-c2cc(-c3c[nH]nc3-c3ccccn3)ccn2)cc1`, for which the inhibition in [1] was 3.31%; in assay [2] it was 1.09%; in assay [3], -1.39%; in assay [4] it was 0.93%; in [5] it was -0.21%; in assay [6] it was -0.3%. The inhibition in assay [7] was 0.21%; in assay [8], -1.29%; in assay [9] it was -0.36%; in assay [10], 2.8%.
